Measured values: the supplement of paper PMC6555819

Tests used:
Assay in all cases: PBM binding z-score (relative to random genomic background probes); higher = stronger binding; sequences stand for … in GC…GCGATTGACAGCGTAGAATGAAGG
[1] = system: FXR:RXRa (NR concentration 270 nM, RXRa partner concentration 90 nM)
How it was run: (§1)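 Random background probes are the reference for binding z-scores. These scores derive from regression-normalized fluorescence on custom Agilent 4×180K protein-binding microarrays incubated 1 h with ligand-free nuclear receptor dimers. Binding was detected with antibodies against each partner (one per run).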

[2] = system: LXRa:RXRa (NR concentration 270 nM, RXRa partner concentration 90 nM)
How it was run: as §1

[3] = system: LXRa homodimer (NR concentration 270 nM)
How it was run: as §1

[4] = system: LXRb:RXRa (NR concentration 270 nM, RXRa partner concentration 90 nM)
How it was run: as §1

[5] = system: LXRb homodimer (NR concentration 270 nM)
How it was run: as §1

[6] = system: PPARa:RXRa (NR concentration 270 nM, RXRa partner concentration 90 nM)
How it was run: as §1

[7] = system: PPARg:RXRa (NR concentration 180 nM, RXRa partner concentration 90 nM)
How it was run: as §1

[8] = system: PPARg:RXRa 270nM:90nM, anti-RXR (NR concentration 270 nM, RXRa partner concentration 90 nM)
How it was run: as §1

[9] = system: PPARg:RXRa 30nM:10nM, anti-RXR (NR concentration 30 nM, RXRa partner concentration 10 nM)
How it was run: as §1

[10] = system: PPARg:RXRa 90nM:30nM, anti-RXR (NR concentration 90 nM, RXRa partner concentration 30 nM)
How it was run: as §1

[11] = system: PPARg:RXRa DBDmut IVT, anti-RXR (DBD mutation: RXRa K156A/R161A, NR concentration 270 nM, RXRa partner concentration 90 nM)
How it was run: as §1

[12] = system: PPARg:RXRa IVT, anti-PPARg (NR concentration 270 nM, RXRa partner concentration 90 nM)
How it was run: as §1

[13] = system: PPARg DBDmut:RXRa IVT, anti-PPARg (DBD mutation: PPARg1 K132A/R137A, NR concentration 270 nM, RXRa partner concentration 90 nM)
How it was run: as §1

[14] = system: PPARg DBDmut IVT, anti-PPARg (DBD mutation: PPARg1 K132A/R137A, NR concentration 270 nM)
How it was run: as §1

[15] = system: PPARg homodimer (NR concentration 180 nM)
How it was run: as §1

[16] = system: PXR:RXRa (NR concentration 270 nM, RXRa partner concentration 90 nM)
How it was run: as §1

[17] = system: PXR homodimer (NR concentration 270 nM)
How it was run: as §1

[18] = system: RARa:RXR (NR concentration 270 nM, RXRa partner concentration 90 nM)
How it was run: as §1

[19] = system: RARa homodimer (NR concentration 270 nM)
How it was run: as §1

[20] = system: RARb:RXRa (NR concentration 270 nM, RXRa partner concentration 90 nM)
How it was run: as §1

Sequence | PBM binding z-score [1] | PBM binding z-score [2] | PBM binding z-score [3] | PBM binding z-score [4] | PBM binding z-score [5] | PBM binding z-score [6] | PBM binding z-score [7] | PBM binding z-score [8] | PBM binding z-score [9] | PBM binding z-score [10] | PBM binding z-score [11] | PBM binding z-score [12] | PBM binding z-score [13] | PBM binding z-score [14] | PBM binding z-score [15] | PBM binding z-score [16] | PBM binding z-score [17] | PBM binding z-score [18] | PBM binding z-score [19] | PBM binding z-score [20]
GCTGCTAGGTCAACTGATTGTCAGCTAAAGCTCG | 4.09 | 2.79 | -0.17 | 2.06 | 0.0753 | 3.54 | 2.73 | 3.13 | 0.683 | 2.12 | 4.92 | 4.51 | -0.116 | -0.522 | 0.898 | 1.19 | -0.593 | 2.27 | -0.584 | 4.25
CCAGACAGGTGAGAAGGTAATTCAGCCTCGATTA | -0.0604 | -0.00281 | 0.0932 | 0.0559 | -0.31 | 0.475 | 0.379 | 0.635 | -0.0755 | 0.116 | 1.14 | 0.682 | -0.0729 | -0.734 | 0.321 | -0.0378 | 0.107 | 0.349 | 0.94 | 0.555
GCGACTGGGGCATCAGCATGTTACCATAACTTAA | -0.56 | -0.551 | -0.462 | 0.363 | -0.493 | 0.258 | 0.836 | 0.643 | -0.13 | -0.0118 | 3.55 | 2.94 | -0.0811 | -0.739 | -0.0822 | -0.238 | -0.758 | -0.253 | -0.423 | 0.376
TCGAGTAGGTTTCCAATGGGGCATTCAGCTTTCT | 0.0114 | -0.0745 | -0.502 | 0.0167 | -0.0602 | -0.255 | -0.735 | 0.178 | 0.836 | 0.304 | 1.53 | 0.378 | -1.11 | -0.734 | -1.12 | -0.503 | -1.03 | -0.636 | -1.26 | -0.326
GTAACGAGGGCAAGTTGATAGCAGAGTTTGATGG | 0.832 | 0.576 | -0.256 | 0.49 | 0.052 | 1.9 | 1.29 | 1.19 | 0.279 | 0.807 | 3.49 | 3.09 | 0.298 | 0.937 | 0.983 | 0.884 | 1.23 | 0.596 | 0.449 | 2.58
CGAACTAGGTCATCCAGGACATTGAATACATTGA | 4.43 | 2.87 | 1.02 | 2.52 | 0.159 | 5.11 | 7.97 | 6.57 | 4.02 | 5.68 | 8.08 | 8.47 | 4.18 | 1.44 | 2.2 | 2.71 | 3.75 | 2.82 | 1.01 | 3.92
TCGAGTACGTTAGGGGCATTCAGAATGGCGTCGA | -0.212 | -0.0926 | -0.859 | 0.0159 | -1.01 | 0.403 | 0.0548 | 0.205 | 0.448 | 0.552 | 0.475 | -0.595 | -1.29 | -1.15 | -0.704 | 1.69 | 5.78 | -0.118 | -0.866 | 0.723
CTCGAAAGGTCGGTTGAGGTAAGTATACGGATAA | 1.93 | 1.41 | -0.197 | 1.28 | -0.165 | 2.34 | 0.4 | 0.787 | 0.0171 | 0.608 | -0.106 | 0.306 | -0.141 | 0.138 | 0.476 | 2.45 | 0.12 | 1.54 | -0.0404 | 2.64
TCGAGTAGGTCAGGGGCATTCAGAATGGCGTCGA | 2.3 | 1.52 | -0.495 | 1.9 | -0.546 | 3.41 | 4.73 | 4.8 | 2.48 | 4.21 | 4.91 | 5.07 | -0.408 | -0.403 | 1.33 | 1.2 | -0.323 | 1.44 | -0.681 | 3.39
ACAGACAGGAGATGAAGGTAACTCAGGCTATCAT | 0.323 | 0.193 | 0.173 | 0.229 | 0.489 | 0.00739 | 0.816 | 0.278 | 0.594 | 0.135 | -0.00945 | -0.0699 | 1.32 | 0.405 | 0.572 | 0.128 | 0.841 | 0.204 | 0.797 | 0.539
GCTGCTAGGTCAGGTTGGTCATCTAACGGGTACG | 1.59 | 1.01 | 0.226 | 0.755 | 0.00509 | 1.45 | 0.55 | 1.02 | -0.203 | 0.295 | 2.9 | 2.41 | -0.672 | -0.462 | 0.986 | 0.706 | -0.262 | 1.02 | -0.199 | 3.29
ACAGACAGGTGATGAAGGTAACTGAGGCTATCAT | 0.003 | -0.0614 | -0.296 | -0.234 | -0.411 | 0.0902 | 0.558 | 0.0724 | -0.0753 | 0.0172 | 0.31 | 0.434 | 0.949 | 0.0407 | 0.301 | -0.124 | 0.0874 | 0.438 | 0.583 | 0.369
CCTTACGGGTCACGAGGTTATAGGACGACGAGCG | 6.8 | 4.66 | 0.193 | 3.75 | -0.117 | 5.93 | 7.51 | 6.72 | 3.51 | 5.65 | 4.3 | 5.38 | 1.39 | 0.939 | 1.95 | 4.53 | 0.176 | 5.99 | 1.17 | 4.56
TCATATAGGTGAAGGTGAAAGTCGAACGATATGA | 0.452 | 0.703 | -0.543 | 0.713 | -0.39 | 3.24 | 5.02 | 5.16 | 4.73 | 4.96 | 6 | 6.13 | 1.24 | 0.938 | 0.35 | 0.448 | 0.0381 | 1.08 | 0.38 | 1.88
CCTTACGGGTCACTGCCAGGTTATAGCATTTGGA | 5.22 | 3.93 | 0.268 | 3.17 | 0.0184 | 4.86 | 4.05 | 4.26 | 1.23 | 2.88 | 3.11 | 3.87 | 0.0612 | -0.48 | 2.07 | 3.53 | 0.376 | 3.87 | 0.61 | 3.8
